# Test results as given in paper PMC7819943, “Rice protein-binding microarrays: a tool to detect cis-acting elements near promoter regions in rice”.
# The full ranking holds about 39,000 sequences; the median of “fluorescence intensity (a.u.)” is about 4,300, and the highest 2% start at about 39,000. Shown is part of a subset that was picked to be rich in the highest values.
# Target: T1, OsSMF1 (Oryza sativa, UniProt Q6ZLB0 1-436)
# T1 sequence: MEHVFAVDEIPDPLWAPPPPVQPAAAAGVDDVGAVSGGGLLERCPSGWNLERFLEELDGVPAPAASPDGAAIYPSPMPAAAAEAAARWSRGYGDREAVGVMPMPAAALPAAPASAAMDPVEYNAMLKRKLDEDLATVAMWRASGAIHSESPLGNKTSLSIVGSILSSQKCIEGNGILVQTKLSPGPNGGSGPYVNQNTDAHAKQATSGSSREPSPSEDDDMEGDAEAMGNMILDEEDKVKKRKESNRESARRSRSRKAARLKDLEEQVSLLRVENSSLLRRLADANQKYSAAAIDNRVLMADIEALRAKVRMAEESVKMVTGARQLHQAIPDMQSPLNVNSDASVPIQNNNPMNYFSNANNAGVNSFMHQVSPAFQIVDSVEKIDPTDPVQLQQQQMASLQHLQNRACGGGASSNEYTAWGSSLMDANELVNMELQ
# Experiment: protein-binding microarray (RPBM); PBS, 2% BSA, 51.3 ng/ul salmon testes DNA, 50 uM zinc acetate, 200 nM TF, 25 C, 1 h; high values mean tight binding
# Details: protein: recombinant; tags: N-terminal polyhistidine and DsRed monomer fusion (pET32a); chain copies: 2; label: CyDye5-dUTP incorporated in the synthesized complementary strand; 3' TTTTT single-stranded linker to array surface; dsDNA, one strand shown
# Summary of the method: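 Ni–NTA purification followed expression in E. coli BL21-CodonPlus of transcription factors fused N-terminally to a polyhistidine tag and DsRed. At 200 nM in PBS with 2% BSA, salmon testes DNA and 50 µM zinc acetate, the protein was incubated for 1 h at 25 °C with a custom Agilent array that had been primer-extended with Cy5-dUTP and blocked with 2% BSA. After washing, the array was read on an Axon 4000B scanner. The binding signal is per-feature fluorescence intensity in arbitrary units.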
row,Sequence,binding signal
1,TGACAGCCACAAGTATGATGTGATAAAGTGTGGCTATAAACGGAGTCACCTAGTGCAG,65500 fluorescence intensity (a.u.)
2,TCCAAAAGTTCTTGATGTGGCATGGTGGACATGAATTTGTCGGAGTCACCTAGTGCAG,5240 fluorescence intensity (a.u.)
3,GGTTGGTATTAACCGCTGATGGTGAATGCCAACCTCAGAACGGAGTCACCTAGTGCAG,51200 fluorescence intensity (a.u.)
4,AGAGAGAGAGAGAGAGAGAGAGAGCTCAGGATCGACGAGACGGAGTCACCTAGTGCAG,16900 fluorescence intensity (a.u.)
5,CTCTCAAAATATTCGGATGTAATTTTAGTCGCACAAACATCGGAGTCACCTAGTGCAG,39200 fluorescence intensity (a.u.)
6,AAACTGAAGGGTATTTTCACAAAATTTCCTTTTCTTTCTCCGGAGTCACCTAGTGCAG,6620 fluorescence intensity (a.u.)
7,TCCTCTTCTCCTCCGCCGCATCAGCAATCTCTCTTTCTACCGGAGTCACCTAGTGCAG,4100 fluorescence intensity (a.u.)
8,TATTAATTTCCAAATAAATTGCTATGTCAATGCCACGTCACGGAGTCACCTAGTGCAG,40900 fluorescence intensity (a.u.)
9,CCCACCATTGCCGCCGTGTCCGGCAACCTAACGAACCTCGCGGAGTCACCTAGTGCAG,4100 fluorescence intensity (a.u.)
10,GAGCCGCTGATCCGCTGCACGGCGGCGCGGAGCGCGTCGACGGAGTCACCTAGTGCAG,39100 fluorescence intensity (a.u.)
11,TCCAATCCTGCGTGGAGTAATTTATTTCAAGCGCAACAGGCGGAGTCACCTAGTGCAG,3630 fluorescence intensity (a.u.)
12,CATCACGCTGACGTGTCCTTTCGTTTGGACACGGACATCTCGGAGTCACCTAGTGCAG,15000 fluorescence intensity (a.u.)
13,GCGTGCGCGTCGACGTCGTCACCGCCGTCCACGGCGTAGTCGGAGTCACCTAGTGCAG,5680 fluorescence intensity (a.u.)
14,TGACTCAGTATCGATCTGACGTGGCGCTTACGTGGCAATTCGGAGTCACCTAGTGCAG,48000 fluorescence intensity (a.u.)
15,TCCACCACACGTGTCTATATCGCTTCCTTCCATTCCATCACGGAGTCACCTAGTGCAG,7170 fluorescence intensity (a.u.)
16,CCCCACCGACGGCGTGCAAAGCGGCCACCCAGCTCGACGCCGGAGTCACCTAGTGCAG,8120 fluorescence intensity (a.u.)
17,GGCGCCAGCCCCGGTGCCGGGGAGTGTGGCGGAGCGGGAGCGGAGTCACCTAGTGCAG,3910 fluorescence intensity (a.u.)
18,TTGTTAACTGCTGATGTGTGACCTGACTGTTAAAAGCTGCCGGAGTCACCTAGTGCAG,9170 fluorescence intensity (a.u.)
19,GCATGCTCTTCTGATCTGTAATCTCAGGCTCTATTACTCTCGGAGTCACCTAGTGCAG,3450 fluorescence intensity (a.u.)
20,TATTTAAGTCAGTACTAAAGCACACATGTACAAATTTTACCGGAGTCACCTAGTGCAG,4160 fluorescence intensity (a.u.)
21,GAGAAAGGAACAACTACAAAAGACACACATATATACTATGCGGAGTCACCTAGTGCAG,39400 fluorescence intensity (a.u.)

row,Sequence,binding signal
1,TTAAATGAATCATTTTGTTCCTATTTCTAAAATAAACTATCGGAGTCACCTAGTGCAG,3380 fluorescence intensity (a.u.)
2,TTTATGGATAGAAGATGCACCGGCCAGGTCATGAAGATCACGGAGTCACCTAGTGCAG,4050 fluorescence intensity (a.u.)
3,AATACCGACGTGTCTAGACCTCAGCGACACACTGGAGCGTCGGAGTCACCTAGTGCAG,5000 fluorescence intensity (a.u.)
4,TGGTACATGGTGTGCCCTACCGAGCTTAGTCAACCACTTTCGGAGTCACCTAGTGCAG,3230 fluorescence intensity (a.u.)
5,CAAATTTTAATCCTAGAAAAGCTTATATTTGAAGGAGAAGCGGAGTCACCTAGTGCAG,31100 fluorescence intensity (a.u.)
6,TCCAGATCTTGGCGCCGCCGGATCCCGTCAGTCTCCACAACGGAGTCACCTAGTGCAG,48300 fluorescence intensity (a.u.)
7,TCCGCGGCCCCGCTGGCCCACACGCATGCGTCCAAACAGCCGGAGTCACCTAGTGCAG,3940 fluorescence intensity (a.u.)
8,AGCAACCAAATCTTCCCAATTCTCACTTGCTCCTAGATACCGGAGTCACCTAGTGCAG,3840 fluorescence intensity (a.u.)
9,GATTCGTTGAATACCGTCATTATTGGTGGGTTATCATCATCGGAGTCACCTAGTGCAG,3490 fluorescence intensity (a.u.)
10,CGGCCGCGTCAGGGAGGACGCCGCGCGGCACTACTTCCGGCGGAGTCACCTAGTGCAG,3870 fluorescence intensity (a.u.)
11,GATATCACAACCTGACCCACATTAGTCACACGCACTCACACGGAGTCACCTAGTGCAG,3790 fluorescence intensity (a.u.)
12,ATTCTAATGACACCTAAGTGCCACGTCAACGCCACGTGGACGGAGTCACCTAGTGCAG,45100 fluorescence intensity (a.u.)
13,TCTCTCTCACTCTTCTCTTGCAGGCCTGCGTGGCATACTACGGAGTCACCTAGTGCAG,7430 fluorescence intensity (a.u.)
14,ATAATAAACTGAGAGGAGGATAGTAATATGTACTTAGTAACGGAGTCACCTAGTGCAG,48400 fluorescence intensity (a.u.)
15,ATCTAATTGCCACATAAGCACTACGTCAATAACACGTTAGCGGAGTCACCTAGTGCAG,10100 fluorescence intensity (a.u.)
16,CAAGCTCATCAACTTCGTTCGGTCCAAGGTGCGTCAGGGTCGGAGTCACCTAGTGCAG,3180 fluorescence intensity (a.u.)
17,GCATAAATGATGTGTTTCTGAATCCAATTACACACATGATCGGAGTCACCTAGTGCAG,5020 fluorescence intensity (a.u.)
18,GTGAGAGAAGCCGCCTTGGATGATGTCAACCATGGTGGCGCGGAGTCACCTAGTGCAG,6930 fluorescence intensity (a.u.)
19,AAATGTTATGAGTACGATGACACATTAAAACACAGTCATTCGGAGTCACCTAGTGCAG,4650 fluorescence intensity (a.u.)
20,AGATCATTAGTTAGCACATATCATCCACATCATCCTATTTCGGAGTCACCTAGTGCAG,5980 fluorescence intensity (a.u.)
21,CATCCGTCGCTTCGCTTTCGTTCGAACGCGTTGGACCCAGCGGAGTCACCTAGTGCAG,3160 fluorescence intensity (a.u.)
